Experimental findings from publication PMC7862700, “An all-to-all approach to the identification of sequence-specific readers for epigenetic DNA modifications on cytosine” are described below.

Common to all, as to assay: DAPPL (digital affinity profiling via proximity ligation, sequencing); 10 mM Tris-HCl pH 7.5, 50 mM NaCl, 1 mM DTT, 4% glycerol, room temperature, 30 min; GST-TFs on glutathione beads, 16-mer random dsDNA library, 0.1% formaldehyde crosslink after washing; high values mean tight binding
In assay [1] the target is T1, FEV (Homo sapiens, UniProt Q99581 1-238).
T1 sequence: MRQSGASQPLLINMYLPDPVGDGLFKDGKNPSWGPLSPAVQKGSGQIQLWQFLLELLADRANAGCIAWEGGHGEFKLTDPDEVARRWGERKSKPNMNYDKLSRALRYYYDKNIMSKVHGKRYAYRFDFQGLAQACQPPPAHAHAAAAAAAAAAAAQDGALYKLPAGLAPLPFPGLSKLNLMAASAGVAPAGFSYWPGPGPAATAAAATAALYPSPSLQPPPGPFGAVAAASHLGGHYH
The settings on record: protein: recombinant; tags: N-terminal GST; dsDNA, one strand shown. The procedure, abridged:
(§1)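 Human transcription factors carrying a GST fusion were produced in yeast, bound to glutathione beads, tagged with DNA barcodes and pooled together with a tag-only sample. Each pool was held with 200 nmole of a random double-stranded 16-mer DNA library in Tris/NaCl/DTT/glycerol buffer for 30 min at room temperature, then washed, crosslinked in 0.1% formaldehyde, proximity-ligated with BsaI/T4 ligase (1 h, 37 °C), PCR-amplified and sequenced on an Illumina NextSeq500. Binding signal is the read frequency of each hexamer for a given factor divided by its frequency in the tag-only sample.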

For assay [2], the target named is ETV5 (Homo sapiens, UniProt P41161 1-510). As to conditions: protein: recombinant; tags: N-terminal GST; dsDNA, one strand shown. The method, boiled down: as §1
Assay [3] has as its target HSF1 (Homo sapiens, UniProt Q00613 1-529). The settings on record: protein: recombinant; tags: N-terminal GST; chain copies: 3; dsDNA, one strand shown. The procedure, abridged: as §1
Assay [4] concerns the target T2, SPIC (Homo sapiens, UniProt Q8N5J4 1-248).
T2 sequence: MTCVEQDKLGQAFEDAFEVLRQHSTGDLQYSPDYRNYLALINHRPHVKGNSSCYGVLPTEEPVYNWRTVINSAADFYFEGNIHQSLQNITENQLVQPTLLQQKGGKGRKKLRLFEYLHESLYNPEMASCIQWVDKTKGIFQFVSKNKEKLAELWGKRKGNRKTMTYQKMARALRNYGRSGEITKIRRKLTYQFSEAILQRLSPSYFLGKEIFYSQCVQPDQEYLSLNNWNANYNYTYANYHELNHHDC
As to conditions: protein: recombinant; tags: N-terminal GST; dsDNA, one strand shown. The procedure, abridged:
as §1

Assay [5] addresses ELF4 (Homo sapiens, UniProt Q99607 1-663). The settings on record: protein: recombinant; tags: N-terminal GST; dsDNA, one strand shown. The procedure, abridged: as §1
For assay [6], the target named is T3, ELK4 (Homo sapiens, UniProt P28324-2 1-405).
T3 sequence: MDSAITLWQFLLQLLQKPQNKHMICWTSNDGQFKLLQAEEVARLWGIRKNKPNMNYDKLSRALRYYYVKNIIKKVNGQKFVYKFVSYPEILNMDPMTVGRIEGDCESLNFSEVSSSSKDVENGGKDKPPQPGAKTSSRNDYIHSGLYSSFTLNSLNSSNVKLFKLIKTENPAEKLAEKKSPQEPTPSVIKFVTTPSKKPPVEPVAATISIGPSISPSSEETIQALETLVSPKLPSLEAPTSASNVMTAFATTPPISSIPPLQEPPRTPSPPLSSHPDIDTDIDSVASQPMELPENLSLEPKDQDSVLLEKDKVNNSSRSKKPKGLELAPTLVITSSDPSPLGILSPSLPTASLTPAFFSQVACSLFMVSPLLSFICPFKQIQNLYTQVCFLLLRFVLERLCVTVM
The settings on record: protein: recombinant; tags: N-terminal GST; dsDNA, one strand shown. The procedure, abridged:
as §1

Assay [7] concerns the target T4, ETV2 (Homo sapiens, UniProt O00321 1-342).
T4 sequence: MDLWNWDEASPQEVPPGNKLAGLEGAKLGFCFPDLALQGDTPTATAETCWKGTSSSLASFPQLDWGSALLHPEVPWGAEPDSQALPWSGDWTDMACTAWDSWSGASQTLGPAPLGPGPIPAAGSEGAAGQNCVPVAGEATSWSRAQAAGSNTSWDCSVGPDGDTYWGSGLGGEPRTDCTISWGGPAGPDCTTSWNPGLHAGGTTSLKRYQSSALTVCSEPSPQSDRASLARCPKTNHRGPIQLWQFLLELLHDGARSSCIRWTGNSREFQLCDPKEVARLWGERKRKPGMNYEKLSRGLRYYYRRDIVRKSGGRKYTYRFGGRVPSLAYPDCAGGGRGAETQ
As to conditions: protein: recombinant; tags: N-terminal GST; dsDNA, one strand shown. The procedure, abridged: as §1

For assay [8], the target named is T5, ELF3 (Homo sapiens, UniProt P78545 1-371).
T5 sequence: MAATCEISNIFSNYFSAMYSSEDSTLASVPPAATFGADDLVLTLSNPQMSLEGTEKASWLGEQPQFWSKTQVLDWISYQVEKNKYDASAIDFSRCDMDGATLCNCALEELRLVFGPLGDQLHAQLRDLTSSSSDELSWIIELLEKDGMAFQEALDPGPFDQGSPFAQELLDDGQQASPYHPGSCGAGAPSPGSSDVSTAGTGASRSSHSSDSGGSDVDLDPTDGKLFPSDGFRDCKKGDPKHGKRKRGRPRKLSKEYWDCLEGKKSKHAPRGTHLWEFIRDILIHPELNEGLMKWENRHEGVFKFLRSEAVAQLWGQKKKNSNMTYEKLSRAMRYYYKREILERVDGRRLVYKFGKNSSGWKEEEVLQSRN
The settings on record: protein: recombinant; tags: N-terminal GST; dsDNA, one strand shown. The procedure, abridged: as §1

The target in assay [9] is CRX (Homo sapiens, UniProt O43186 1-299). As to conditions: protein: recombinant; tags: N-terminal GST; dsDNA, one strand shown. The method, boiled down: as §1
Assay [10] concerns the target ETV1 (Homo sapiens, UniProt P50549 1-477). The settings on record: protein: recombinant; tags: N-terminal GST; dsDNA, one strand shown. The method, boiled down: as §1
Assay [11] has as its target T6, ERF (Homo sapiens, UniProt P50548 1-548).
T6 sequence: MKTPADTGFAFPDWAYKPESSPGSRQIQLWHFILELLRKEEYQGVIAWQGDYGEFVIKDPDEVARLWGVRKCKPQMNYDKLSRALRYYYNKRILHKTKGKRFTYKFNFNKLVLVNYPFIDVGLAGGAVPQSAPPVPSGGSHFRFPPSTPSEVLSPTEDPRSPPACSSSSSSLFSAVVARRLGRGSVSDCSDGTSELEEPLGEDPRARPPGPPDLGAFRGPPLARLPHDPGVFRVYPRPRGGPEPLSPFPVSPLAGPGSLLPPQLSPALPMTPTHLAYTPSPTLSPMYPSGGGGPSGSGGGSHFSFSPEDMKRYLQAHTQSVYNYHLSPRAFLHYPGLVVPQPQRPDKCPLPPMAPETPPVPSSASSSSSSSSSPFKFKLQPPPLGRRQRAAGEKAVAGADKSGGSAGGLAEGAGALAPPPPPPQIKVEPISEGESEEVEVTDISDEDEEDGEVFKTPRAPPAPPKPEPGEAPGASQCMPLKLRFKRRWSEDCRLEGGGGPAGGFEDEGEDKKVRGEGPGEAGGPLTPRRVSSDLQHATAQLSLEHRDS
As to conditions: protein: recombinant; tags: N-terminal GST; dsDNA, one strand shown. The method, boiled down:
as §1

Assay [12] concerns the target T7, ETV3L (Homo sapiens, UniProt Q6ZN32 1-361).
T7 sequence: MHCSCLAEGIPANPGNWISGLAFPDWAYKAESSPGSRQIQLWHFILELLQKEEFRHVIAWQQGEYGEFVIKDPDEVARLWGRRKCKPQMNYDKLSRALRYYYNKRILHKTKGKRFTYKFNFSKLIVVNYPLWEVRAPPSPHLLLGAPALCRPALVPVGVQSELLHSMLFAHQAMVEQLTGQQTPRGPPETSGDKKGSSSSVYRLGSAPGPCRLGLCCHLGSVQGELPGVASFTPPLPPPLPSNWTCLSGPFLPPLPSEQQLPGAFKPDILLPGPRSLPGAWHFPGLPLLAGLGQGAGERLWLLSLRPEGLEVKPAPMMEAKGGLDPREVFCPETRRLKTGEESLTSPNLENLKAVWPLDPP
As to conditions: protein: recombinant; tags: N-terminal GST; dsDNA, one strand shown. The method, boiled down:
as §1

Assay [13] concerns the target T8, ETS2 (Homo sapiens, UniProt P15036 1-469).
T8 sequence: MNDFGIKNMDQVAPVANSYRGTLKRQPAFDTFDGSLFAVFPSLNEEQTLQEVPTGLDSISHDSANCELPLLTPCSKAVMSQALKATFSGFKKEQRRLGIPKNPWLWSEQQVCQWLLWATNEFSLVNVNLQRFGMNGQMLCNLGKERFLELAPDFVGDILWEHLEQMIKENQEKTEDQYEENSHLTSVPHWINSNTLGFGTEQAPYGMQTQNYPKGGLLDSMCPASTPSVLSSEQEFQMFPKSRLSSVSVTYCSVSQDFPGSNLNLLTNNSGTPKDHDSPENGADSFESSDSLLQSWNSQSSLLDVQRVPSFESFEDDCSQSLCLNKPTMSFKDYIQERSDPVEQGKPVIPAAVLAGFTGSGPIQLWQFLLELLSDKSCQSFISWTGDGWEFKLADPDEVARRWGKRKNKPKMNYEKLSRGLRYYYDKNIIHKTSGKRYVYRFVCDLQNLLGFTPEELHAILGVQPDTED
The settings on record: protein: recombinant; tags: N-terminal GST; dsDNA, one strand shown. The procedure, abridged:
as §1

In assay [14] the target is T9, SPDEF (Homo sapiens, UniProt O95238 1-335).
T9 sequence: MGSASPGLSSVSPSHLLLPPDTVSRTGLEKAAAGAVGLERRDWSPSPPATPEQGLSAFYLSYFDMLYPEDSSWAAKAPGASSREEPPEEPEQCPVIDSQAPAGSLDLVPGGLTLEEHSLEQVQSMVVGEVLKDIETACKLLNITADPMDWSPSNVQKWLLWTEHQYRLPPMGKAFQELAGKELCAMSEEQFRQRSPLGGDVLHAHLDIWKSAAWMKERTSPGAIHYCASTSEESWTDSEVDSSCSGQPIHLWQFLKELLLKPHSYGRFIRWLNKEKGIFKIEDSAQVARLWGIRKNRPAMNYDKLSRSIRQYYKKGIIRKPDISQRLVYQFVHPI
The settings on record: protein: recombinant; tags: N-terminal GST; dsDNA, one strand shown. The procedure, abridged:
as §1

The target in assay [15] is T10, ETV7 (Homo sapiens, UniProt Q9Y603 1-341).
T10 sequence: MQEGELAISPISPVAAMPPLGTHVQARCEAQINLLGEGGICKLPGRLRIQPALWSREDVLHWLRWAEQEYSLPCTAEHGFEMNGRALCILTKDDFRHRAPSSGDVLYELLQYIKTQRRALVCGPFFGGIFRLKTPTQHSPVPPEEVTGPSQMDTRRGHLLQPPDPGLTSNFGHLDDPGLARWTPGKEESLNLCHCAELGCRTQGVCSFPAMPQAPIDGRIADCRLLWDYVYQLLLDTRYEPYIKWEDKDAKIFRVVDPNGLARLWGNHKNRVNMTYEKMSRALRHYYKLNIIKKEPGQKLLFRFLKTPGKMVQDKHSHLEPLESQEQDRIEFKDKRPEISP
As to conditions: protein: recombinant; tags: N-terminal GST; dsDNA, one strand shown. The method, boiled down: as §1

Assay [16] concerns the target T11, ELF5 (Homo sapiens, UniProt Q9UKW6-2 1-255).
T11 sequence: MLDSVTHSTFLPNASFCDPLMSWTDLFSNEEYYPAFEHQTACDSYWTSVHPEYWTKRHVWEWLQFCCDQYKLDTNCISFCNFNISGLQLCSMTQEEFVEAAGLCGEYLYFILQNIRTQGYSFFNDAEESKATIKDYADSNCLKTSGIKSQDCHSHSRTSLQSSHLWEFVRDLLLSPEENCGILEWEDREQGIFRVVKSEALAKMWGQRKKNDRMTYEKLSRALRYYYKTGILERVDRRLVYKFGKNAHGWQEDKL
As to conditions: protein: recombinant; tags: N-terminal GST; dsDNA, one strand shown. The method, boiled down: as §1

The target of assay [17] is T12, ETV3 (Homo sapiens, UniProt P41162-2 1-143).
T12 sequence: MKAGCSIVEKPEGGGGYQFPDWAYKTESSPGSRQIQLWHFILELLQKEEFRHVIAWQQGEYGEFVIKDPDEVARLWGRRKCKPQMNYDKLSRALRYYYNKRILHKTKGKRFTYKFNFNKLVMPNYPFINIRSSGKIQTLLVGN
The settings on record: protein: recombinant; tags: N-terminal GST; dsDNA, one strand shown. The method, boiled down:
as §1

The target of assay [18] is ETV6 (Homo sapiens, UniProt P41212 1-452). As to conditions: protein: recombinant; tags: N-terminal GST; dsDNA, one strand shown. The procedure, abridged:
as §1

Chain of HSF1 (Q00613 whole entry): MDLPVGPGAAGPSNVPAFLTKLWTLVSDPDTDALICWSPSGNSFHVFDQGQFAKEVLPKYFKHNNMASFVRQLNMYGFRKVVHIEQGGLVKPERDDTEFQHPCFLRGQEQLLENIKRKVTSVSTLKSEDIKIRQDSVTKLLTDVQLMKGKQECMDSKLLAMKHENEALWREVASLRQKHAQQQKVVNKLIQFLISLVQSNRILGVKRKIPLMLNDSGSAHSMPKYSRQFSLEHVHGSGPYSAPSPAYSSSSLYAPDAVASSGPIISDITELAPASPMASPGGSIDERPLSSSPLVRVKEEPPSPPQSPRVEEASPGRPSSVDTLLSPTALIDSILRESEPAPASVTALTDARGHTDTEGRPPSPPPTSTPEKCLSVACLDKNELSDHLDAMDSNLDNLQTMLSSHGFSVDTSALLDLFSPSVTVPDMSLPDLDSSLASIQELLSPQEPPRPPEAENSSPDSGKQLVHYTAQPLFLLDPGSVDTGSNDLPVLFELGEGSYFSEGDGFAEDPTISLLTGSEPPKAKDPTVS
Chain of ETV6 (P41212 whole entry): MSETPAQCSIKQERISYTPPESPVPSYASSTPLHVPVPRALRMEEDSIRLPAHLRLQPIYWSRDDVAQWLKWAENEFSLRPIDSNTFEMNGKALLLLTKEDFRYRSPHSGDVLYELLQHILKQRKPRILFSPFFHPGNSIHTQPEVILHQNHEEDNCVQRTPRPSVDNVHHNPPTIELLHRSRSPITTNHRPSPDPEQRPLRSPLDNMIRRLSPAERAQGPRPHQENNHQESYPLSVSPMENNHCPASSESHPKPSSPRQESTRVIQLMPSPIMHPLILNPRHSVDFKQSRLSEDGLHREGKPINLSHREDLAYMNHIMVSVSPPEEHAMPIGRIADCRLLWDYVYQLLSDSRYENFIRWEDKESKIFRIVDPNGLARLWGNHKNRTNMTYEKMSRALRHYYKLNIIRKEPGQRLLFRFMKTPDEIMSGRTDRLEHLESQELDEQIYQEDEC
Chain of CRX (O43186 whole entry): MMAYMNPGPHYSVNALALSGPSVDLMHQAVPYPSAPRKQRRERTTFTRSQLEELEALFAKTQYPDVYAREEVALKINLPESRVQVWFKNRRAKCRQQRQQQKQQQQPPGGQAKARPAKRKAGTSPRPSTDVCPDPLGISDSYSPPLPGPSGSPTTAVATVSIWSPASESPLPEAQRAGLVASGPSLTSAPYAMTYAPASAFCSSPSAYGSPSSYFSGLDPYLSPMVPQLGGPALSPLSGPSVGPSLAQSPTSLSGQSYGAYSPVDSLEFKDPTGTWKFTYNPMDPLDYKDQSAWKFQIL
Chain of ETV1 (P50549 whole entry): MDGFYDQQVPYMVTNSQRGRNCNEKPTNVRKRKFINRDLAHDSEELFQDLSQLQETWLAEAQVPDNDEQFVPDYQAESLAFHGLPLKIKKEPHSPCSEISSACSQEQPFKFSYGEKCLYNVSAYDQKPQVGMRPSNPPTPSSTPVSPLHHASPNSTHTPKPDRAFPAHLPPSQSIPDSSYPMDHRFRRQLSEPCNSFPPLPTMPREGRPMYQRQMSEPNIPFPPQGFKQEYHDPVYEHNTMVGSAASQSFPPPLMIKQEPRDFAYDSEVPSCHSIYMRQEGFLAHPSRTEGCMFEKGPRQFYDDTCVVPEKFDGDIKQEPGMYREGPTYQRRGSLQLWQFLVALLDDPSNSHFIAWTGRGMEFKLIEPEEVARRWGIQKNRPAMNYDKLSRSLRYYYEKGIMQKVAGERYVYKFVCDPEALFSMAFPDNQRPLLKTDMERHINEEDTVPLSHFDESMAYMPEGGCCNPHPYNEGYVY
Chain of ETV5 (P41161 whole entry): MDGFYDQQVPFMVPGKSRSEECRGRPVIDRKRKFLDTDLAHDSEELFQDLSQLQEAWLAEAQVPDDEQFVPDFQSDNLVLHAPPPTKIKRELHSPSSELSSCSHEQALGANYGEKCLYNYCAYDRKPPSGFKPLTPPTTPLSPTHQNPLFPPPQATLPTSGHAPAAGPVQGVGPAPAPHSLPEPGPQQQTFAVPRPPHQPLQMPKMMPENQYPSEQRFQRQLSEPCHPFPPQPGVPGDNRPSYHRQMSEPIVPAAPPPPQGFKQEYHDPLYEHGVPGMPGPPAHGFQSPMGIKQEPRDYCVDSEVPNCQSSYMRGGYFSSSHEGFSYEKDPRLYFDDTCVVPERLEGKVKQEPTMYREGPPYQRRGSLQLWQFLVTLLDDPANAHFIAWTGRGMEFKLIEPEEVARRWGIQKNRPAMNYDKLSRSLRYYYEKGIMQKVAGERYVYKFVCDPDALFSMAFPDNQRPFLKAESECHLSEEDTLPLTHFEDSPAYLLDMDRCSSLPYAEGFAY
Chain of ELF4 (Q99607 whole entry): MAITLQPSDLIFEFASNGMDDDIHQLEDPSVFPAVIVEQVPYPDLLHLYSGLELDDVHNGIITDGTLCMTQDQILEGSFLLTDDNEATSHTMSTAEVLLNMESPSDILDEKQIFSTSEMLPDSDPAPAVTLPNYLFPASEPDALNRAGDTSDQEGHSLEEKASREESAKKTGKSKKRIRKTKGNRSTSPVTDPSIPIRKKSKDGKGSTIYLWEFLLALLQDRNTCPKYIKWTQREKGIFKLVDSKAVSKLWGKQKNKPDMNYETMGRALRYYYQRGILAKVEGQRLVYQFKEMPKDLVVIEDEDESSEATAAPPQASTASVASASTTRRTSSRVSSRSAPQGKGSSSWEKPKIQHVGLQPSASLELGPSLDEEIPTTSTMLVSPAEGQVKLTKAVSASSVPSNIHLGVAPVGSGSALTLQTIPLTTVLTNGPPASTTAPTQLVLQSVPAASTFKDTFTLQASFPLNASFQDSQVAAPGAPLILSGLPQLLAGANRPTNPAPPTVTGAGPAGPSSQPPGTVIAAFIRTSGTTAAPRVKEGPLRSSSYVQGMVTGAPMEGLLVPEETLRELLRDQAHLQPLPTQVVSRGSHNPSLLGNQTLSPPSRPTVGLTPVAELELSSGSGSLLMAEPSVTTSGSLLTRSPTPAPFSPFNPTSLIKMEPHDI

As to CCTATA, the binding signal is 1.33 fold enrichment (6-mer frequency, TF over GST control) in [1]; 1.31 fold enrichment (6-mer frequency, TF over GST control) in [2]; 1.16 fold enrichment (6-mer frequency, TF over GST control) in [3]; 1.35 fold enrichment (6-mer frequency, TF over GST control) in assay [4]; 1.29 fold enrichment (6-mer frequency, TF over GST control) in [5]; 1.4 fold enrichment (6-mer frequency, TF over GST control) in [6]. Also, the binding signal is 1.43 fold enrichment (6-mer frequency, TF over GST control) in assay [7]; 1.15 fold enrichment (6-mer frequency, TF over GST control) in [8]; 1.34 fold enrichment (6-mer frequency, TF over GST control) in assay [9]; 1.29 fold enrichment (6-mer frequency, TF over GST control) in assay [10]; 1.33 fold enrichment (6-mer frequency, TF over GST control) in assay [11]; 1.34 fold enrichment (6-mer frequency, TF over GST control) in assay [12]. Besides, the binding signal in assay [13] is 1.42 fold enrichment (6-mer frequency, TF over GST control); in assay [14], 1.45 fold enrichment (6-mer frequency, TF over GST control); in [15], 1.31 fold enrichment (6-mer frequency, TF over GST control); in assay [16] it was 1.39 fold enrichment (6-mer frequency, TF over GST control); in assay [17] it was 1.36 fold enrichment (6-mer frequency, TF over GST control); in assay [18], 1.39 fold enrichment (6-mer frequency, TF over GST control).
